Among all 310,000 compounds or so, about 14,000 (4.5%) showed an effect of 50% or more. Effects have a minus sign here. The sample as a whole holds a higher share of strong results than the screen did.
Each molecule was assayed against human ether-à-go-go-related gene (hERG) potassium channel (human, UniProt Q12809) (assay: primary screen, population patch clamp on CHO cells stably expressing hERG; higher = less effect of the substance).
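Note: peak tail current of the secondary pulse compared with the same well before compound.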

Sequence of human ether-à-go-go-related gene (hERG) potassium channel (Q12809 whole entry, looked up): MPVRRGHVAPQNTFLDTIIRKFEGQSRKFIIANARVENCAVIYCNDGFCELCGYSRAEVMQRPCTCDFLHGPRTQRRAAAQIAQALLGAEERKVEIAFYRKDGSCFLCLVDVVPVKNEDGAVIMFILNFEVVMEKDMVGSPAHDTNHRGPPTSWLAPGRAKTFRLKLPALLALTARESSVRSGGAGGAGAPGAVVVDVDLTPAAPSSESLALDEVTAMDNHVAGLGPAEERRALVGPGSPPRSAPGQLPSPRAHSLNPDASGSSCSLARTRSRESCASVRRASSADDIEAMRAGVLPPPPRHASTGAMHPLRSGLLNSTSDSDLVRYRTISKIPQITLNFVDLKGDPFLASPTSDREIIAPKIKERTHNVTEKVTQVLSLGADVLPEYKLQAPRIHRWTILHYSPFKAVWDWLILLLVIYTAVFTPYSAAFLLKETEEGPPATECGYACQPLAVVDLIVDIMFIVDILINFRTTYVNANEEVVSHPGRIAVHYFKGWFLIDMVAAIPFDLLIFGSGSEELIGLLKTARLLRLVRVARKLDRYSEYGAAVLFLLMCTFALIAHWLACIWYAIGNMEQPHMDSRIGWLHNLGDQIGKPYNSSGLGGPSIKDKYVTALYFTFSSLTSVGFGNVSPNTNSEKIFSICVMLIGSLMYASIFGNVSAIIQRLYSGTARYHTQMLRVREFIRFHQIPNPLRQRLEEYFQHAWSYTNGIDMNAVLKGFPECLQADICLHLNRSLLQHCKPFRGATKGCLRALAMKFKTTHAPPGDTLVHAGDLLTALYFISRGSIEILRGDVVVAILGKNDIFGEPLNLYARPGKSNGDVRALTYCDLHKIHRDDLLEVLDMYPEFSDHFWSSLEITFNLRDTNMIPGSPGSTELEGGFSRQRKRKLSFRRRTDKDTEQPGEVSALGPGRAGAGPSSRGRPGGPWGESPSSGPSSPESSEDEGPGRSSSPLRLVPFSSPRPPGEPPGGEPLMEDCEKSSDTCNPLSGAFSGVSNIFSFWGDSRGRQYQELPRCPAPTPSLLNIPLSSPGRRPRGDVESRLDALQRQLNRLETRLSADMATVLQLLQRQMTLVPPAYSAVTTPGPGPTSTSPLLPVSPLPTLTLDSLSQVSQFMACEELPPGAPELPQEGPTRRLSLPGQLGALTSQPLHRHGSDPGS

Compound | hERG current change (%, negative = inhibition) at 10uM [%]
Cc1ccc(C(=O)N/C(=C\c2cccs2)C(=O)NCCCn2ccnc2)cc1 | -70.3
Cc1ccccc1OCc1n(CC(=O)OC2CC(C)CCC2C(C)C)c2ccccc2[n+]1C.[Cl-] (stereo not drawn) | -72
CC(Oc1ccccc1)C(=O)N1CCN(C(=O)C(C)Oc2ccccc2)CC1 (stereo not drawn) | 8.52
COc1ccc(Cc2nnc(Nc3ccccc3)s2)cc1Br | 13.9
COc1ccc(C(=O)N/N=C\c2coc3ccccc3c2=O)cc1 | 6.36
COc1ccc(S(=O)(=O)N2CCCN(Cc3cccc(F)c3)CC2)cc1 | -44.6
CNc1cc(C)c(C#N)c2nc3ccccc3n12 | -8.75
O=C(NNC(=O)C1CCN(C(=O)Nc2ccccc2)CC1)c1ccc([N+](=O)[O-])cc1 | 2.62
CN1C(=O)/C(=C/c2ccc(OCc3ccc(C(=O)O)cc3)c(Cl)c2)NC1=S | 20.4
COc1ccc(NC(C)C(=O)Nc2cc(C(F)(F)F)ccc2N2CCOCC2)c(OC)c1 (stereo not drawn) | -19.2
COc1ccc2c(c1OC)C(C1c3c(cc4c(c3OC)OCO4)CCN1C)OC2=O (stereo not drawn) | -7.14
CCN(CC)CCN(C(=O)c1ccc2ccccc2c1)c1nc2ccc(F)cc2s1.Cl | -12.7
CCN1CCN(CC(=O)N2N=CCC2c2ccccc2)CC1 (stereo not drawn) | 3.12
Cc1ccc(N2N=C(C(=O)O)CCC2=O)cc1Cl | -45.2
CCCCCCCC[n+]1cccc(C(=O)N(CC)CC)c1.[Br-] | 13
Cc1c(CN2CCC(n3nccc3NC(=O)CCc3ccccc3)CC2)cnn1C | 12.6
COc1ccccc1N1CCN(Cc2cc(=O)c(OCC(=O)Nc3ccccc3)co2)CC1 | 25.5
COc1ccc(NC(=O)CN2CCN(S(=O)(=O)c3ccc(Cl)cc3)CC2)cc1Cl | -0.308
C=CCn1c(SCc2ccc(C(=O)O)cc2)nc2sc(C)c(C)c2c1=O | -4.36
CC(=O)Nc1c(NCC(C)C)c2ccccc2oc1=O | 16.7
CC(=O)NC1=C(NC2CCS(=O)(=O)C2)C(=O)c2ccccc2C1=O (stereo not drawn) | 18.4
CC1CCN(CCNC(=O)C2CCCN(c3ncnc4c3nc3n4CCCCC3)C2)CC1 (stereo not drawn) | 12.5
CCc1cc(C(=O)N2CCCC(C(=O)c3cccc(OC(C)C)c3)C2)n(C)n1 (stereo not drawn) | -6.49
CC1CCCN(S(=O)(=O)c2ccc3c(c2)c(=O)nc2ccc(Cl)cn23)C1 (stereo not drawn) | -10.5
CCCn1c(=O)n(C)c(=O)c2c(SCC(=O)NCC(c3ccccc3)N(C)C)nc(CC(C)C)nc21 (stereo not drawn) | -66.1
NS(=O)(=O)c1ccc(NC(NC(=O)c2cccnc2)C(Cl)(Cl)Cl)cc1 (stereo not drawn) | 6.08
O=C(Nc1cccc(Cl)c1)c1ccc(-n2cncn2)c([N+](=O)[O-])c1 | -35

Compound | hERG current change (%, negative = inhibition) at 10uM [%]
CCOc1ccc(CCNC(=O)C(O)c2ccccc2)cc1 (stereo not drawn) | 4.11
Cc1cnc(C(=O)N2CCCC(N3CCN(c4ccccc4C)CC3)C2)cn1 (stereo not drawn) | 1.27
COCC(=O)N(C)CC1CCCN(CCc2ccccc2OC)C1 (stereo not drawn) | 7.26
CCN1CCN(c2ccc(S(=O)(=O)N3CCCCC3)cc2NC(=O)COc2cc(C)ccc2Cl)CC1 | -14.1
Cc1ccccc1-c1nc2cc(NC(=O)C3CC3)ccc2o1 | 7.97
Cc1ccccc1NC(=O)NCCCN1CCN(C)CC1 | 28.1
OCC1(Cc2ccccc2)CCN(Cc2ccc(C(F)(F)F)cc2)CC1 | -72.9
COCCCNC(=O)c1ccc(CS(=O)(=O)c2cccc(C(F)(F)F)c2)o1 | -8.62
C/C(=N\NC(=O)C1(C)CC1(Br)Br)c1ccc(NC(=O)c2ccc(C)o2)cc1 (stereo not drawn) | -8.92
CCN(CC)CCCNC(=O)COc1ccc2oc3c(c2c1)CCCC3.Cl | -45.7
CC(C)CCn1c(SCC(N)=O)nc2c1c(=O)n(C)c(=O)n2C | 6.57
COc1ccc(C(CNC(=O)c2cccc(NC(=O)c3cccs3)c2)N2CCCC2)cc1 (stereo not drawn) | -58.8
CN(CCO)C(=O)c1ccc(-c2nn(C)c(=O)c3ccccc23)cc1 | 10.9
Cc1cnc(=O)[nH]c1SCc1ccc([N+](=O)[O-])cc1 | -70.1
CCn1c(CSc2ncn[nH]2)nc2cc(C(=O)O)ccc21 | -4.97
CCCn1c(CN2CCN(C(=O)OCC)CC2)nc2cc([N+](=O)[O-])ccc21 | -64
N#Cc1c(N)sc2c1CCN(CCc1ccccc1)C2 | -50.5
Cc1cc(S(=O)(=O)NCCN2CCOCC2)ccc1Cl | 21.3
CCN(CC)CCn1c(NCc2ccco2)nc2ccccc21.Cl | -73
S=c1[nH]nc(-c2cccc(Br)c2)o1 | 19.6
Cc1cc(-c2csc(N)n2)c(C)n1CCc1ccccc1.Cl | -12.4
CN1CCN(c2cn[nH]c(=O)c2Cl)CC1 | 15.4
COc1ccc(NC(=O)OCC(C)C)cc1OC | 15.9
CC1=C(C)CS(=O)N(S(=O)(=O)c2ccccc2)C1 (stereo not drawn) | -16.3
N#CC[C@H](Cc1ccccc1)N1CC[C@@H](NC(=O)OCc2ccccc2)CCC1=O | -45.1
CC1CC(C)CN(CCOCCSc2ccc(Cl)cc2)C1.O=C(O)C(=O)O (stereo not drawn) | -72.4
Cc1c(/C=N\NC(=O)C2(C)CC2(Cl)Cl)cnn1C (stereo not drawn) | 5.55
